Measurements taken from the supplement of paper PMC9588786.
± gives the standard deviation of the averaged measurements.

The compounds below were run on HT-1080 (assay: relative cell viability with RSL3 co-treatment (fraction of control); higher = stronger protection from RSL3-induced ferroptosis (higher viability)). Details: 10 µM.
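Also: viability read as CCK-8 absorbance at 450 nm in cells co-exposed to the GPX4 inhibitor RSL3, relative to a 0.01% DMSO vehicle control.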

Point of comparison: `Cc1cc(NC(=O)c2cccc(NC(=O)/C=C/CN(C)C)c2)ccc1Nc1nccc(-c2cccnc2)n1`, relative cell viability 0.407 ± 0.086. Against it:
- CN1CCN(c2cccc(Nc3nc4c(-c5ccc(S(C)(=O)=O)cc5)cccn4n3)c2)CC1 — higher, 1.21 ± 0.03
- CN1CCC(Nc2nc(Nc3ccc(Oc4ccccc4)cc3)c3c(=O)[nH]cc(Br)c3n2)CC1 — higher, 0.68 ± 0.087
- COc1cccc(-c2cc(=O)c3ccccc3o2)c1N — higher, 0.717 ± 0.064
- CN(C)S(=O)(=O)c1ccc2c(c1)/C(=C/c1cc3c([nH]1)CCCC3)C(=O)N2 — higher, 0.727 ± 0.081
- CNC(=O)c1ccccc1Nc1nc(Nc2ccc(N3CCOCC3)cc2OC)ncc1Cl — lower, 0.247 ± 0.07
- CN(c1ccccc1CNc1nc(Nc2ccc3c(c2)CC(=O)N3)ncc1C(F)(F)F)S(C)(=O)=O — higher, 0.723 ± 0.045
- Cn1cnc(N)c2ncnc1-2 [3-Methyladenine (3-MA)] — higher, 0.76 ± 0.078
- NC(=O)Nc1sc(-c2ccc(F)cc2)cc1C(N)=O — higher, 0.87 ± 0.046
- Cc1ccc(C(=O)Nc2ccc(CN3CCN(C)CC3)c(C(F)(F)F)c2)cc1C#Cc1cnc2cccnn12 — higher, 0.64 ± 0.11
- N#CCNC(=O)c1ccc(-c2ccnc(Nc3ccc(N4CCOCC4)cc3)n2)cc1 [Momelotinib (CYT387)] — within error, 0.4 ± 0.075
- CCCCCCCCCCCCc1ccc(S(=O)(=O)Nc2nncs2)cc1 — higher, 0.877 ± 0.09
- Nc1nc(Nc2ccc(S(N)(=O)=O)cc2)nn1C(=O)c1c(F)cccc1F — within error, 0.53 ± 0.095
- C[C@H](Nc1ncnc2[nH]cnc12)c1cc2ccc(F)cc2nc1-c1ccccn1 — within error, 0.59 ± 0.18
- O=C(c1ccc(Nc2nccc(-c3cc4ccccc4s3)n2)cc1)N1CCC(N2CCCC2)CC1 [IKK-16 (IKK Inhibitor VII)] — lower, 0.277 ± 0.038
- C#Cc1cccc(Nc2ncnc3cc4c(cc23)OCCOCCOCCO4)c1 [Icotinib] — higher, 0.64 ± 0.075
- O=C(NCCO)c1cccc(-c2cc(Nc3ccc(OC(F)(F)F)cc3)ncn2)c1 — higher, 0.713 ± 0.13
- CC(C)(C)c1ccc(S(=O)(=O)/C=C/C#N)cc1 — higher, 0.707 ± 0.015
- O=C(Nc1cc(C(F)(F)F)cc(C(F)(F)F)c1)c1cc(Cl)ccc1O — within error, 0.537 ± 0.06
- N#Cc1c(O)c2c(-c3ccc(-c4ccccc4O)cc3)csc2[nH]c1=O — higher, 0.793 ± 0.046
- COc1ccc(S(=O)(=O)N(C(C)=O)c2ccccc2/C=C/c2cc[n+]([O-])cc2)cc1 — higher, 0.633 ± 0.015
- C[C@@H]1COCCN1c1cc(C2([S@](C)(=N)=O)CC2)nc(-c2cc[nH]c3nccc2-3)n1 — higher, 0.777 ± 0.06
- O=C(NCc1cccc(O)c1)Nc1nc(-c2ccncc2)cs1 — higher, 0.77 ± 0.05
- CO[C@@H](C)Cn1c(=O)n(C)c2cnc3ccc(-c4cncc(C(C)(C)O)c4)cc3c21 — within error, 0.457 ± 0.13
- C=CC(=O)Nc1cccc(Nc2nc(Nc3ccc(Oc4ccnc(C(=O)NC)c4)cc3)ncc2F)c1 — higher, 0.6 ± 0.056
- Cc1cc(C)c(/C=C2\C(=O)Nc3ccccc32)[nH]1 [Semaxanib (SU5416)] — higher, 0.983 ± 0.15
- CNc1nc(-c2ccc3c(N)n[nH]c3c2)cc(N2C[C@@H](C(=O)NC3CCCCC3)CC[C@H]2C)n1 — higher, 0.647 ± 0.13
- CC(C)CC(NC(=O)C(Cc1ccccc1)NC(=O)C(CCC(N)=O)NC(=O)C(Cc1ccc(O)cc1)NC(=O)C(C)NC(=O)CNC(=O)C(CCCCN)NC(=O)C(Cc1c[nH]c2ccccc12)NC(=O)C(NC(=O)C(Cc1c[nH]c2ccccc12)NC(=O)C(CCCCN)NC(=O)CNC(=O)C(CC(N)=O)NC(=O)C(CCC(=O)O)NC(=O)C(Cc1c[nH]c2ccccc12)NC(=O)C(NC(=O)C(Cc1c[nH]c2ccccc12)NC(=O)C(CO)NC(=O)CNC(=O)C1CCCN1C(=O)C(Cc1c[nH]c2ccccc12)NC(=O)C(CCC(N)=O)NC(=O)C(Cc1ccccc1)NC(=O)CNC(=O)C(N)Cc1c[nH]cn1)C(C)O)C(C)O)C(=O)NC(CCCCN)C(=O)NCC(=O)NCC(=O)NCC(=O)NCC(=O)NC(CO)C(=O)NC(CCCNC(=N)N)C(=O)NC(CCCNC(=N)N)C(=O)NC(CCCNC(=N)N)C(=O)NC(CCCNC(=N)N)C(=O)NC(CCCNC(=N)N)C(=O)NC(CCCNC(=N)N)C(=O)NC(CCCNC(=N)N)C(=O)NC(CCCNC(=N)N)C(=O)NC(CCCNC(=N)N)C(=O)O (stereo not drawn) — higher, 0.7133 ± 0.0058
- Cc1ccc(C(=O)Nc2ccc(CN3CCN(C)CC3)c(C(F)(F)F)c2)cc1C#Cc1cnc2[nH]ncc2c1 [GZD824 Dimesylate] — higher, 0.553 ± 0.031
- COc1cc(Nc2ncc(F)c(Nc3ccc4c(n3)N(COP(=O)(O)O)C(=O)C(C)(C)O4)n2)cc(OC)c1OC [Fostamatinib (R788)] — higher, 0.6 ± 0.017
- COc1cc2nccc(Oc3ccc(NC(=O)C4(C(=O)Nc5ccc(F)cc5)CC4)cc3)c2cc1OC — within error, 0.7 ± 0.21
- CC(C)n1nc(-c2cc3cc(O)ccc3[nH]2)c2c(N)ncnc21 [Torkinib (PP242)] — higher, 0.833 ± 0.12
- CN1CCC(COc2cnc(-c3cccc(Cn4nc(-c5cccc(C#N)c5)ccc4=O)c3)nc2)CC1 — higher, 0.633 ± 0.067
- C=CC(=O)Nc1cccc(Sc2nc(Nc3ccc(N4CCN(C)CC4)cc3)ncc2Cl)c1 — within error, 0.423 ± 0.035
- C[C@@]1(C(=O)Nc2ccc(F)nc2)CCCN1c1nc(Nc2cc(C3CC3)n[nH]2)c2cccn2n1 — within error, 0.483 ± 0.05
- COc1cc2ncnc(Nc3ccc(F)c(Cl)c3)c2cc1OCCCN1CCOCC1 [Gefitinib (ZD1839)] — higher, 0.66 ± 0.072
- O=C(O)C(Cc1ccccc1[N+](=O)[O-])=NNc1nc(-c2ccc(Cl)c(Cl)c2)cs1 (mixture of isomers) — higher, 1.27 ± 0.046
- CCn1c(-c2nonc2N)nc2c(C#CC(C)(C)O)ncc(OC[C@H]3CCCNC3)c21 — within error, 0.563 ± 0.18
